Laboratory results reported in PubChem BioAssay AID2221 (Broad Institute, 2009).
The campaign covered roughly 290,000 compounds. About 2,200 (0.76%) were called active. Cut-off read from the data, not from the text of the source: active = inhibition above about 30%; inconclusive = no clear call, values can overlap the other calls; inactive = below that. What follows is part of a selection rich in actives, with near analogues and random picks from the rest.

Each compound was assayed against Protein RecA (Mycobacterium tuberculosis (strain ATCC 25618 / H37Rv)) (UniProt P9WHJ3) (assay: Mtb RecA intein splicing inhibitors, primary screen, biochemical, fluorescence, HTS (AID 2221;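 note: 0% = vehicle wells and 100% = reference inhibitor control wells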)). Details: cell-free RecA intein splicing, stronger effect = higher value, concentration not given here.
Protein RecA (Mycobacterium tuberculosis (strain ATCC 25618 / H37Rv)), sequence (P9WHJ3 whole entry, looked up): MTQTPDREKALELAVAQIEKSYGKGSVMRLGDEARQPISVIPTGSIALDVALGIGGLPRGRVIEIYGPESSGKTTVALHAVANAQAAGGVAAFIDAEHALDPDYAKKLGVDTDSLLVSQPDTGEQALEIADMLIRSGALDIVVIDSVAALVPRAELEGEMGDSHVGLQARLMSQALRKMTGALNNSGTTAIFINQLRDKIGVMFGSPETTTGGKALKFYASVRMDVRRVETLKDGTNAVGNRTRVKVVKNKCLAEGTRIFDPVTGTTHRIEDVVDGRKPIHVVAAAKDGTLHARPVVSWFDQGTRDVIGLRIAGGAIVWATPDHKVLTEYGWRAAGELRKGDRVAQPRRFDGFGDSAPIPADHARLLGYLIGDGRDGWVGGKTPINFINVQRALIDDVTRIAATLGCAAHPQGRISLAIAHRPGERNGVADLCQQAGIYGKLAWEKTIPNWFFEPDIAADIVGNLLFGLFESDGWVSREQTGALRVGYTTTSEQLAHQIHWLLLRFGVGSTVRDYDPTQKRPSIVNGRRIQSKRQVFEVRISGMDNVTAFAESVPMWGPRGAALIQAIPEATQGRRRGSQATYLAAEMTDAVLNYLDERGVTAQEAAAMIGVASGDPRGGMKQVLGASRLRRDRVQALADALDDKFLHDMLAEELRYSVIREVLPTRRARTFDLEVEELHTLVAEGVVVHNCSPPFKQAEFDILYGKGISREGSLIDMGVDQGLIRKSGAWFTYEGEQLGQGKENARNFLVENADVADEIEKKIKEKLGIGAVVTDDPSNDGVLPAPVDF

Row | Compound | inhibition
1 | Cn1cnc2c1c(=O)n(Cc1ccccc1C#N)c(=O)n2C | -5.24% (inactive)
2 | CN(C)c1ccc(C=NCCc2ccc(S(N)(=O)=O)cc2)cc1 | -4.96% (inactive)
3 | Cc1nc(CNS(=O)(=O)c2cc([N+](=O)[O-])ccc2C)cs1 | -3.48% (inactive)
4 | COc1ccc(NC(=O)C(NC(C)=O)C(=O)NCc2ccccc2Cl)cc1 (stereo not drawn) | -12.2% (inactive)
5 | Cc1cccc(NC(=O)NC(=S)NC(=O)c2ccccc2)c1 | 1.58% (inactive)
6 | CCC1=C(C(=O)OC)C(c2cc(OC)ccc2OC)C(C#N)=C(N)O1 (stereo not drawn) | -1.35% (inactive)
7 | CCN(CC)C(=O)CN(c1cccc([N+](=O)[O-])c1)S(=O)(=O)c1ccccc1 | 0.016% (inactive)
8 | COc1c(O)ccc2c1CN1CCc3cc4c(cc3C1C2)OCO4 (stereo not drawn) | 68.5% (active)
9 | CCn1c(CC(=O)Nc2ccccc2)nnc1SCC(=O)N1CCOCC1 | -3.34% (inactive)
10 | Cc1cccc(NC(=S)Nc2ccc3cn[nH]c3c2)c1 | 3.44% (inactive)
11 | CC1=NN(c2cccc(Cl)c2)C(=O)C12CC(C)=C(C)CS2 (stereo not drawn) | 31.7% (active)
12 | COc1ccc(N2CCN(C(=O)C3CCN(S(=O)(=O)c4ccc(C)cc4)CC3)CC2)cc1 | -2.81% (inactive)
13 | NC(=O)CC[C@@H]1NC(=O)[C@H](CO)NC(=O)c2cc([N+](=O)[O-])cc(I)c2NCC[C@@H](C(N)=O)NC1=O | 30.3% (active)
14 | Cc1ccc(CN2CCN(c3ncccn3)CC2)c(C)c1 | 0.612% (inactive)
15 | C=CCN1C(=NC(=O)COc2ccccc2)SC2CS(=O)(=O)CC21 (stereo not drawn) | -0.786% (inactive)
16 | Cc1ccc(C(=O)N/N=C\c2cc(Br)c(Br)o2)cn1 | 32% (active)
17 | COc1ccc(N2CCN(C(=O)COc3ccc4c(C)cc(=O)oc4c3)CC2)cc1 | -4.41% (inactive)
18 | C=CCN(C(=O)Nc1ccc2oc(C)nc2c1)c1ccccc1 | 1.61% (inactive)
19 | CCC(C)NC(=O)CCCc1ccccc1 (stereo not drawn) | -3.16% (inactive)
20 | CC(C)C(NC(=O)C1CCC(C(C)(C)C)CC1)C(=O)NCCCN1CCCCC1 (stereo not drawn) | 0.406% (inactive)
21 | O=C(Cc1ccccc1F)NC1CCSc2ccccc21 (stereo not drawn) | -0.276% (inactive)
22 | O=C(Nc1ccccc1)c1nnsc1S(=O)(=O)c1ccc(Cl)cc1 | 70% (active)
23 | O=C(CCl)Nc1cccc(CP(=O)(c2ccccc2)c2ccccc2)c1 | 35.8% (active)
24 | COc1ccc(C(CCN(Cc2ccc(OC)c(OC)c2)C(=O)CCl)c2ccccc2)cc1 (stereo not drawn) | 77.7% (active)

Row | Compound | inhibition
25 | S=C(NCC1COc2ccccc2O1)Nc1ccc(Br)cc1 (stereo not drawn) | 2.68% (inactive)
26 | CC(C)(C)n1nc(Cc2cccc3ccccc23)c(C#N)c1N | 4.34% (inactive)
27 | Cc1ccc(/C=C2\SC(=S)N(CCC(=O)Nc3ccc(O)cc3)C2=O)cc1 | 3.35% (inactive)
28 | O=C(CSc1nc2[nH]ncc2c(=O)[nH]1)Nc1ccc(F)cc1 | -1.71% (inactive)
29 | CCOC(=O)/C(=N\Nc1ccccc1[N+](=O)[O-])c1csc(Nc2ccccc2)n1 | -3.85% (inactive)
30 | CCc1cccc(C)c1NC(=O)COC(=O)CNC(=O)c1cccs1 | -3.74% (inactive)
31 | CC(OC(=O)CNC(=O)c1cccc(F)c1)C(=O)NC1CCCCC1C (stereo not drawn) | -0.912% (inactive)
32 | COCCc1nn2c(=O)cc(COC(=O)c3cc(OC)c(OC)c(OC)c3)nc2s1 | 0.818% (inactive)
33 | O=C(Nc1ccccc1-c1nnn(CC(=O)N2CCN(c3ccccc3)CC2)n1)c1cccs1 | 0.619% (inactive)
34 | COc1ccc(N2CC(C(=O)NCCS(=O)(=O)N3CCN(c4ccccc4)CC3)CC2=O)cc1 (stereo not drawn) | -1.96% (inactive)
35 | COc1cc(C(=S)N2CCOCC2)cc(OC)c1OC(=O)c1cc([N+](=O)[O-])cc([N+](=O)[O-])c1 | -0.59% (inactive)
36 | Cc1nc2ccccc2nc1N/N=C/c1ccc(O)cc1O | 32% (active)
37 | O=S(=O)(c1cnccc1N1CCN(/N=C/c2ccc(Br)cc2)CC1)N1CCCCC1 | -5.35% (inactive)
38 | COc1cccc(Nc2nc(N)c([N+](=O)[O-])c(NCc3ccco3)n2)c1 | 9.57% (inactive)
39 | CN(c1cccc(NC(=O)Nc2ccc(Cl)cc2)c1)S(C)(=O)=O | 4.89% (inactive)
40 | CCOc1c(OC)cc(C2C(C#N)=C(N)Oc3n[nH]c(-c4ccncc4)c32)cc1OC (stereo not drawn) | 23.1% (inactive)
41 | COc1ccc(-c2cc(C(F)(F)F)nc(S(C)(=O)=O)n2)cc1OC | 42% (active)
42 | COCCCC1CCN(C(=O)C2CCC(=O)N(C3CCCCCC3)C2)CC1 (stereo not drawn) | -0.89% (inactive)
43 | COc1ccc(C(=O)NC(=S)NNC(=O)CCc2ccccc2)cc1 | 34.5% (active)
44 | CCN(CC)S(=O)(=O)c1cc([N+](=O)[O-])ccc1NNC(=O)Nc1ccccc1 | 0.713% (inactive)
45 | CCOC(=O)C1=C(C)OC(N)=C(C#N)C1c1cncc(-c2ccc(F)cc2)c1 (stereo not drawn) | 2.26% (inactive)
46 | Cc1[nH]c(C)c(S(=O)(=O)N2CCN(c3cccc(C(F)(F)F)c3)CC2)c1C(=O)N1CCCC1 | 0.869% (inactive)
47 | CCc1cccc2c3c([nH]c12)C(CC)(CC(=O)O)OCC3 (stereo not drawn) | -3.9% (inactive)
48 | CCOC(=O)C1=C(c2ccccc2)NC(=S)NC1c1ccc(Cl)cc1 (stereo not drawn) | 8.84% (inactive)

Row | Compound | inhibition
49 | Cc1ccccc1Nc1c([N+](=O)[O-])ccc2nonc12 | -1.72% (inactive)
50 | COc1ccccc1/C=C/C(=O)NC(=S)N1CCOCC1 | 1.89% (inactive)
51 | COc1ccc(C2C(C#N)=C(N)Oc3n[nH]c(C)c32)cc1CN1CCN(c2ccc(F)cc2)CC1 (stereo not drawn) | 49.8% (active)
52 | CC(=O)C12CC(C)=C(C)CC1CC1C3CCC4=CC(=O)CCC4(C)C3CCC12C (stereo not drawn) | 36% (active)
53 | Cc1cc(Cl)nc(NC(=O)Nc2cccc(Cl)c2)n1 | -0.873% (inactive)
54 | CCCc1cc(=O)oc2c(C)c(OCC(=O)Nc3ccccn3)ccc12 | 0.212% (inactive)
55 | CCNC(=O)CSc1nc(-c2ccccc2)cs1 | 0.44% (inactive)
56 | O=C1c2oc3ccc(Br)cc3c(=O)c2C(c2cccc(F)c2)N1CCO (stereo not drawn) | 1.67% (inactive)
57 | COc1ccccc1OCCCCCCN1CCN(C)CC1 | -1.55% (inactive)
58 | CC1CN(C(=O)CCC(=O)NCCCN2CCC(Cc3ccccc3)CC2)c2cc(Cl)ccc2O1 (stereo not drawn) | 4.67% (inactive)
59 | Cc1c(-c2ccccc2)nc(N)c(C#N)c1-c1cccs1 | -1.05% (inactive)
60 | CC1(N2CCOCC2)CC2(O)C(=[N+]1[O-])CCc1nonc12 (stereo not drawn) | 59.8% (active)
61 | CCCCOC(=O)CNc1nnc(SCC(=O)OCC)[nH]c1=O | 77.5% (active)
62 | Cn1c(SCC(=O)c2ccccc2)ncc(C(=O)Nc2ccc(F)cc2)c1=O | -0.487% (inactive)
63 | N#Cc1ccc(C2N=C(c3ccccc3)NO2)cc1 (stereo not drawn) | -0.394% (inactive)
64 | O=C(CCC(=O)N/N=C/c1ccc(Br)o1)N/N=C/c1ccc(Br)o1 | -0.217% (inactive)
65 | CC1=NNC(=O)C1CCC(=O)N/N=C\c1cccc(Cl)c1 (stereo not drawn) | -2.34% (inactive)
66 | CC(C)(C)OC(=O)c1c(N)n(CCCN2CCCC2=O)c2nc3ccccc3nc12 | -350% (inactive)
67 | CC(=O)c1cccc(NC(=O)c2ccncc2)c1 | -0.301% (inactive)
68 | CCCn1nc(C(=O)NNC(=O)CSCC(=O)Nc2cc(C)on2)c2ccccc2c1=O | 1.67% (inactive)
69 | COc1cccc(/C=N/Nc2cc(C)nc(-c3ccccc3O)n2)c1O | 38.8% (active)
70 | COC(=O)C1=C(Nc2ccc(C)cc2)C=C(C)C(C(=O)OC)C1c1ccc(F)cc1 (stereo not drawn) | -4.47% (inactive)
71 | CCCc1nc2c([nH]1)C(c1cccnc1)C(C#N)=C(N)O2 (stereo not drawn) | -1.72% (inactive)
72 | COc1ccc(COC(=O)NC(C(=O)O)c2ccccc2)cc1 (stereo not drawn) | -3.65% (inactive)

Row | Compound | inhibition
73 | S=c1nccc(-c2cc(Cl)sc2Cl)[nH]1 | 2.58% (inactive)
74 | CC(C(=O)c1ccc(-c2ccccc2)cc1)[n+]1cccc(Br)c1 (stereo not drawn) | 0.227% (inactive)
75 | CCOc1ccc(C(c2c(C)[nH][nH]c2=O)c2c(C)[nH][nH]c2=O)cc1OCC | 98.1% (active)
76 | Cc1ccc(NC(=O)N2CCSc3ccccc32)cc1 | -0.155% (inactive)
77 | CC(=O)Nc1ccc(N2C(=O)CC(Sc3nccc(C)n3)C2=O)cc1 (stereo not drawn) | -1.08% (inactive)
78 | C=CCOc1c(Br)cc(/C=N\n2nnnc2N)cc1OC | 1.44% (inactive)
79 | CC(C)OC(=O)CN1C(=O)C(=O)c2ccccc21 | 40% (active)
80 | O=C(N/N=C/c1c(Cl)[nH]c2ccccc12)c1sc2ccccc2c1Cl | 3.69% (inactive)
81 | COc1ccc(Nc2ncc(F)c(N3CCOCC3)n2)cc1 | -0.77% (inactive)
82 | CCn1c(=N)n(CC(=O)c2cccc(OC)c2)c2ccccc21 | 5.77% (inactive)
83 | Cc1ccsc1/C=N/NC(=O)Cc1cc(=O)[nH][nH]1 | 93.6% (active)
84 | CC(CO)(CO)NC(=O)c1ccc(=O)[nH]n1 | 0.0563% (inactive)
85 | Cc1csc(CN(C)C(=O)CC2C(=O)NCCN2CC(C)(C)C)n1 (stereo not drawn) | -5.7% (inactive)
86 | CCOC(=O)CSc1nc(C)c(Oc2ccc(Cl)cc2Cl)c(=O)[nH]1 | 1.85% (inactive)
87 | COc1ccc(NC(=O)c2cc(-c3cc(OC)c(OC)c(OC)c3)nc3ccccc23)c(OC)c1 | 10.4% (inactive)
88 | COc1ccc(CCNC(=O)CCC(=O)NC2CCCCC2)cc1OC | -0.371% (inactive)
89 | CCCCCCNS(=O)(=O)c1ccccc1Br | 8.15% (inactive)
90 | Cc1ccc(S(=O)(=O)CC(=O)Nc2nnc(C)s2)cc1 | -0.704% (inactive)
91 | CCC(=C/c1sc2ccc3ccccc3c2[n+]1C)/C=C1\Sc2ccc3ccccc3c2N1C | -0.0609% (inactive)
92 | COc1ccc(-c2nnc(SCc3cccnc3)o2)cc1 | -3.4% (inactive)
93 | COc1ccc(CN(C)C(=O)CC(c2ccccc2)c2ccccc2)cc1 | 12% (inactive)
